Assay outcomes from PubChem BioAssay.
CHX counter: affects cycloheximide protein synthesis inhibition readout, counter-screen. cell reporter, cycloheximide protein synthesis inhibition counterscreen. max response, %. actives 12% (n = 300,000). AID 2314; in the data active = max response mostly above about 13%, no sharp cut-off; inactive = mostly below about 14%; note: read at 38.3 µM for the half of the compounds with a filed dose
Shiga inhibitor: Shiga toxin inhibition | AID 2315 | actives 9.2% (n = 290,000) | Vero cells, Shiga toxin protein synthesis inhibition reporter | inhibition, % at 38.7 µM; in the data active = inhibition mostly above about 28%, no sharp cut-off; inactive = mostly below about 43%
SARS PLP yeast: inhibitors of SARS-CoV papain-like protease in yeast. Potency, µM (highest dose often 32.9 µM), usual class: activators. actives 0.19% (n = 330,000). AID 485353. S. cerevisiae expressing SARS-CoV PLpro, growth rescue; note: nearly all actives have a fitted effect of over 55% in size
NS1 inh: blocks influenza NS1 protein function. AID 2326. Potency, µM (doses to about 46.1 µM). actives 0.4% (n = 270,000); note: actives are rising curves; nearly all actives have a fitted effect of over 50% in size
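In this qHTS, NS1 from influenza A is expressed in budding yeast, where it slows growth. Cells are switched from glucose to 2% galactose medium (pH 6.0, -URA), treated with compound, and growth recovery is read at OD600.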
Of the large screens only hits and unclear results are named; the others gave an inactive call. In the library only some 12% were active in any assay of this set; here they are far more common. Unless noted, calls come from the whole dose curve.

O=C(c1cc2nc3c(c(C(F)(F)F)n2n1)CCc1ccccc1-3)N1CCN2CCCC2C1 (stereo unspecified)	none (no result: CHX counter, Shiga inhibitor, SARS PLP yeast)
O=C(O)c1cccc(NC(=O)c2ccc(COc3ccc(Cl)cc3)cc2)c1	none
COC(=O)c1cc(S(=O)(=O)N(Cc2ccccc2)C(C)(C)C)c[nH]1	none
Cn1c(CC(=O)Nc2ccccc2)cc2ccccc21	CHX counter 40.0, Shiga inhibitor 45.5
COc1ccc(OCc2cc(C(=O)NC(C)Cn3cncn3)no2)c(Cl)c1 (stereo unspecified)	CHX counter 40, Shiga inhibitor 62
Cc1ccc(NC(=O)Nc2ccc3c(c2)nnn3C)cc1C	none
C/C(=N/OC(=O)CC(C)C)c1cc(-c2ccc(Cl)cc2)no1	Shiga inhibitor 124
CC1CC=CC2C1C(=O)N(Cc1ccccc1)C2c1ccc2ccccc2c1 (stereo unspecified)	none (no result: SARS PLP yeast, NS1 inh)
COc1cccc(NC(=O)c2ccccc2-c2nc(-c3ccc(Cl)cc3)no2)c1	CHX counter 59, Shiga inhibitor 62
Cc1cc(C)cc(Nc2ncc3c(n2)CC(c2ccco2)CC3=O)c1 (stereo unspecified)	none
O=[N+]([O-])c1cc(CN2CCCC2)c2cccnc2c1O	SARS PLP yeast inconclusive, NS1 inh inconclusive
Cn1c(N)c(C(=O)COC(=O)COc2cccc(Br)c2)c(=O)n(C)c1=O	none (no result: CHX counter, Shiga inhibitor, NS1 inh)
COc1ccc(C(=O)NC(=O)COC(=O)c2ccc3ncsc3c2)cc1	CHX counter 32, Shiga inhibitor 35
O=C(NCC(=O)N(c1cccnc1)C(C(=O)NC1CCCC1)c1cccs1)c1ccco1 (stereo unspecified)	none
COc1cc(NC(=O)C2CC(c3cccc(OC)c3OC)=NO2)cc(OC)c1OC (stereo unspecified)	none
Cc1cccc(C(=O)Nc2nnc(-c3ccco3)o2)c1	none
Cc1nc2ccccc2c(=O)n1/N=C/c1ccc(C(C)C)cc1	CHX counter 21.6, Shiga inhibitor 37.6
Cc1ccc(OCC(=O)NC(=S)Nc2ccccn2)c(Br)c1	CHX counter 28, Shiga inhibitor 83, SARS PLP yeast inconclusive
COC(=O)c1c(NC(=O)c2ccc(C)o2)sc2c1CCCCC2	CHX counter 50, Shiga inhibitor 73
Cc1cccc(-n2cnc(C(=O)O)c2)n1	none
COc1cc2c(cc1OC)C1O[C@](CCCCN3C(=O)c4ccccc4C3=O)(C2)Oc2c1c(=O)oc1ccccc21	none
N#C/C(=C\c1ccc(F)c(Cl)c1)S(=O)(=O)c1ccccn1	none
Cc1cccc(C(=O)OCc2cncs2)c1	CHX counter 33.1
O=C(NC(O)C(=O)c1ccccc1)c1ccccn1 (stereo unspecified)	CHX counter 25.8, Shiga inhibitor 38.4
O=c1ccc(-c2nc3ccccc3n2Cc2ccccc2Cl)c[nH]1	none
CC(C)C(=O)N1CCN(c2ccccc2NC(=O)c2ccco2)CC1	none
COc1cc(OC)c2c(-c3cccc(-c4ccoc4)c3)cc(=O)oc2c1	none (no result: CHX counter, Shiga inhibitor, NS1 inh)
COc1ccc(C(=O)N2CCCc3ccccc32)cc1	none
Cn1c(NC(=O)/C=C/c2ccccc2)cc(=O)n(C)c1=O	CHX counter 34
CCOC(=O)c1cc(NC(=O)Nc2cc(C)ccn2)c(C)nc1C	Shiga inhibitor 39 (no result: NS1 inh)
Cc1ccc2c(c1)c(-c1ccccc1)nc1nnnn12	none
Cc1ccc(CSCCNS(=O)(=O)c2ccccc2)cc1	none
COc1ccc(OC)c(C2Nc3ccccc3NC3=C2C(=O)CC(C)(C)C3)c1 (stereo unspecified)	CHX counter 19.4
C[C@H](CO)N1C[C@H](C)[C@@H](CN(C)S(=O)(=O)c2cccs2)Oc2c(NC(=O)CCC(F)(F)F)cccc2C1=O	none (no result: CHX counter, Shiga inhibitor, NS1 inh)
O=[N+]([O-])c1ccc(/C=N/Nc2ncc(-c3ccccc3)cn2)cc1	none
C=CCOc1ccc(C2NC(=S)NC(c3ccccc3)=C2C(C)=O)cc1OC (stereo unspecified)	none
COc1ccccc1N1CCN(C(=O)c2cc(-c3ccc4c(c3)OCO4)on2)CC1	none
O=C(N/N=C/c1ccc(Br)cc1)c1cc[n+]([O-])cc1	none
CCCCc1ncc(CN2CCC(n3nccc3NC(=O)c3ccccc3OC)CC2)[nH]1	none
O=C(N/N=C/c1ccc(O)cc1)c1cccc(N/N=C/c2ccc(O)cc2)c1	CHX counter 37, Shiga inhibitor 60
COc1ccc(NS(=O)(=O)c2cn(C)cn2)cc1Cl	none
COc1ccc2nc(N3CCCC(C(=O)NCCCN4CCN(C)CC4)C3)sc2c1 (stereo unspecified)	none
CSc1ccccc1NC(=O)COc1ccccc1C	CHX counter 27, Shiga inhibitor 47
Cc1nnc(NC(=O)c2ccc(Br)cc2)s1	none
O=C(c1ccc2c(c1)OCO2)N1CCN(S(=O)(=O)c2ccc(Cl)cc2)CC1	none
CC1(C)NC(=O)N(Cc2cc(=O)n3ccsc3n2)C1=O	none
Cc1ccc(Nc2nnc(SCC(=O)Nc3cccc(S(=O)(=O)NC4=NCCCCC4)c3)s2)cc1	CHX counter 15.1, NS1 inh inconclusive
Cn1cccc1C(=O)OCc1ccc(C(C)(C)C)cc1	CHX counter 32, Shiga inhibitor 98
O=C1CC(c2ccc(F)cc2)Cc2nc(N3CCc4ccccc43)ncc21 (stereo unspecified)	NS1 inh 7.08µM
O=C(Nc1ccccc1)Nc1c(F)cccc1F	CHX counter 41.2, Shiga inhibitor 43.4 (no result: NS1 inh)
O=C(O)CNc1ncccc1[N+](=O)[O-]	none
COc1ccc(C(=O)Nc2cc(OC)cc(OC)c2)cc1	CHX counter 40, Shiga inhibitor 65
O=C(CSc1nc2cc(S(=O)(=O)N3CCOCC3)ccc2o1)NC1CCCc2ccccc21 (stereo unspecified)	none
CCCCC(=O)N/N=C(\C)CC(=O)Nc1ccccc1Br	none
O=C(c1ccc(Cl)c([N+](=O)[O-])c1)N1CCN(S(=O)(=O)c2ccc(Cl)cc2)CC1	none (no result: CHX counter, Shiga inhibitor, NS1 inh)
N#CC(C#N)=Cc1ccc(C=C(C#N)C#N)cc1	CHX counter 20.0
N/C(=N\OC(=O)/C=C/c1ccccc1)c1cccnc1	CHX counter 32, Shiga inhibitor 70
COC(=O)CN(C)C(=O)c1ccc(OC2CCN(S(=O)(=O)N(C)C)CC2)cc1	CHX counter 21, Shiga inhibitor 33
CCC1CCCCN1C(=O)CCS(=O)(=O)c1ccccc1 (stereo unspecified)	CHX counter 34, Shiga inhibitor 76
COc1cccc(N2CCN(C(=S)Nc3cc(C)cc(C)c3)CC2)c1	none
CN(CC(=O)Nc1ccccc1Cl)C(=O)COC(=O)c1cnccn1	none
CC(c1nnc(SCC(=O)NC(=O)NCc2ccco2)n1-c1ccc(Cl)cc1)N(C)C (stereo unspecified)	none
COC(=O)CNC(=O)c1sc2ncn(CC(=O)Nc3ccc(C)c(Cl)c3)c(=O)c2c1C	none (no result: NS1 inh)
CCOc1cc(CNc2ccccc2SC)ccc1O	none
O=C(NC(=S)N1CCOCC1)c1cn(-c2ccccc2)nc1-c1ccc(F)cc1	none (no result: CHX counter, Shiga inhibitor, NS1 inh)
CCn1c(SCC(=O)Nc2ccc(F)cc2)nnc1C1CC1	CHX counter 19.4
Cc1cccc(-n2c(C)nc3cc(C(=O)N4CCOCC4)ccc32)c1	CHX counter 13
O=C(/C=C/c1cccs1)c1ccc(NC(=O)c2ccccc2F)cc1	CHX counter 25.2, Shiga inhibitor 40.3
Cc1c(CC(=O)N[C@H](C(=O)O)C(C)C)c(=O)oc2cc3c(cc12)CCC(C)(C)O3	CHX counter 67, Shiga inhibitor 98
Cc1cc(C(=O)Nc2sc3c(c2C#N)CCC(C)C3)cs1 (stereo unspecified)	CHX counter 38.5, Shiga inhibitor 126.1, SARS PLP yeast inconclusive
Cc1csc(Nc2ccccc2)n1	CHX counter 22.6, Shiga inhibitor 44.3
